# Inconclusive results are not listed. Entries that show only a call come without a potency. Some compounds were tested as several samples or in several runs, with calls that do not always agree. Active and inactive are the calls of the source. Unless noted, calls follow the shape of the full dose curve.
# What was measured:
# [1] = qHTS assay to identify small molecule antagonists of the sonic hedgehog signaling (Shh) pathway (AID 1259369); also: nearly all actives have a fitted effect of over 45% in size; also: potency is read from the fitted curve at half-maximal effect
# How it was run: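 Conditioned medium drives Shh signalling in 3T3Gli1-Luc cells; compounds in DMSO co-applied, 24hr at 37 C, then luciferase luminescence.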
# [2] = target: Estrogen receptor beta (Homo sapiens) (UniProt Q92731); experiment: qHTS assay to identify small molecule agonists of the estrogen receptor beta (ER-beta) signaling pathway (AID 1259377; active = well fitted activation curve with a large enough effect in the signal ratio in the repeat runs, not every such curve was filed as active; the % refers to the signal ratio)
# Estrogen receptor beta (Homo sapiens), sequence (Q92731 whole entry, looked up): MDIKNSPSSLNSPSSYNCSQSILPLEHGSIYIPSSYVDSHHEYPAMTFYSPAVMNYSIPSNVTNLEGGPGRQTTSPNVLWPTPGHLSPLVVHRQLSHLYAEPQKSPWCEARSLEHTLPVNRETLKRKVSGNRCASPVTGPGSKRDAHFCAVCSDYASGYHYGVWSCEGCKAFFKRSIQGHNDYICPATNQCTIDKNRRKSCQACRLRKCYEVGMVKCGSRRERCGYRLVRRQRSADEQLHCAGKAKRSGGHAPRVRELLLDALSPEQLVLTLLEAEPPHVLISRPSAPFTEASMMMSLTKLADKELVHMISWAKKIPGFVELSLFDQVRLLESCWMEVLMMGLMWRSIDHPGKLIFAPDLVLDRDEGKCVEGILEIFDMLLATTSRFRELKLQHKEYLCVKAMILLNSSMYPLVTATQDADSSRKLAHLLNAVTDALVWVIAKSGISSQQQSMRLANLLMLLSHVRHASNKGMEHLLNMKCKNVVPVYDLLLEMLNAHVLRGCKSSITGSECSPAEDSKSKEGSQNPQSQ
# How it was run: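 Beta-lactamase reporter readout: fluorescence of LiveBLAzer B/G FRET substrate after 2 h at room temperature, following 16 h compound treatment of ER-beta-UAS-bla HEK293T cells at 37C in 2% charcoal-stripped FBS medium.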
# [3] = target: Estrogen receptor beta (Homo sapiens) (UniProt Q92731); experiment: qHTS assay to identify small molecule antagonists of the estrogen receptor beta (ER-beta) signaling pathway (AID 1259378; active = well fitted inhibition curve with a large enough effect in the signal ratio in the repeat runs, not every such curve was filed as active; the % refers to the signal ratio; also: potency is read from the fitted curve at half-maximal effect)
# How it was run: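 ER-beta-UAS-bla HEK293T (GripTite) cells in 2% charcoal-stripped FBS medium were preincubated 6 hr at 37C, dosed with compound, then stimulated with 1 nM E2 (final) for 16 hr; beta-lactamase reporter read by B/G FRET fluorescence after 2 hr substrate loading.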
# [4] = qHTS assay to identify small molecule agonists of the androgen receptor (AR) signaling pathway in the presence of an antagonist - cell viability counter screen (AID 1259379; active = well fitted curve in the direction sought with a large enough effect in the repeat runs; an effect the other way counts as inactive or inconclusive; also: nearly all actives have a fitted effect of over 25% in size; also: potency is read from the fitted curve at half-maximal effect;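 as to activity change, negative = cytotoxicity: MDA-kb2 human breast cancer cells carrying an MMTV luciferase reporter; series mostly up to about 92 µM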)
# How it was run: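 A CellTiter-Fluor read-out measured viability of MDA-kb2 reporter cells (MMTV promoter with AR and GR response elements). Treatment: nilutamide 3.0uM final with compounds at 15 concentrations, 16 hr, 37C, 0% CO2.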
# [5] = qHTS assay to identify small molecule agonists of the estrogen receptor beta (ER-beta) signaling pathway - cell viability counter screen (AID 1259380; active = well fitted curve in the direction sought with a large enough effect in the repeat runs; an effect the other way counts as inactive or inconclusive; also: nearly all actives have a fitted effect of over 30% in size; also: potency is read from the fitted curve at half-maximal effect)
# How it was run: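 Cells used were ER-beta-UAS-bla HEK293T in medium with 2% charcoal-stripped FBS. They were treated for 16 hr at 37C. Viability came from CellTiter-Glo luminescence.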
# [6] = qHTS assay to identify small molecule antagonists of the estrogen receptor beta (ER-beta) signaling pathway - cell viability counter screen (AID 1259382; active = well fitted curve in the direction sought with a large enough effect in the repeat runs; an effect the other way counts as inactive or inconclusive; also: nearly all actives have a fitted effect of over 55% in size; also: potency is read from the fitted curve at half-maximal effect; as to activity change, negative = cytotoxicity: series mostly up to about 92 µM)
# How it was run: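 Agonist-stimulated (1nM E2) ER-beta-UAS-bla HEK293T cells are incubated with library compounds for 16 hr at 37C. Cell viability is then assessed in the reporter-assay wells by adding CellTiter-Glo and reading luminescence after 30 min.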
# [7] = target: Estrogen receptor (Homo sapiens) (UniProt P03372); experiment: qHTS assay to identify small molecule agonists of the estrogen receptor alpha (ER-alpha) signaling pathway in the presence of an antagonist (AID 1259383); also: top concentration of the series differs between compounds; nearly all actives have a fitted effect of over 15% in size
# Estrogen receptor (Homo sapiens), sequence (P03372 whole entry, looked up): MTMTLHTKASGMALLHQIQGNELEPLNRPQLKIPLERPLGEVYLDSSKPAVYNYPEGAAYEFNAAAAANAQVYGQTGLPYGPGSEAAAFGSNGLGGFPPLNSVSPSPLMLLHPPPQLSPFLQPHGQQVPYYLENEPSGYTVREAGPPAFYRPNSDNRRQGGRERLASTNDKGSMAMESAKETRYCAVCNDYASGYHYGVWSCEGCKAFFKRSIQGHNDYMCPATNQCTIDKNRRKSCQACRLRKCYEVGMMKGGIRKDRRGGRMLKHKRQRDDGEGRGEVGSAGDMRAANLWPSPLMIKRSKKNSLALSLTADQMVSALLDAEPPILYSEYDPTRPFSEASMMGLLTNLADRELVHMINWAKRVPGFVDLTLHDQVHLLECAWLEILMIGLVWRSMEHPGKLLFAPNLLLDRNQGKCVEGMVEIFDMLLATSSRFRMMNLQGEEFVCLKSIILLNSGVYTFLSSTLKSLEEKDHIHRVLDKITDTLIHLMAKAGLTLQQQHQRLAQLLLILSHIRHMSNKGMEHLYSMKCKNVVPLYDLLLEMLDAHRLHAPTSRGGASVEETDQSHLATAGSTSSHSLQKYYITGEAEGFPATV
# How it was run: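 Using VM7Luc4E2 cells seeded 24hr before treatment, antagonist ICI-182,780 (10.0nM final) was added, followed by compounds at 15 concentrations. Plates incubated 22hr; ONE-Glo luminescence quantified reporter activity.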
# [8] = qHTS assay to identify small molecule agonists or antagonists of the thyroid stimulating hormone receptor (TSHR) signaling pathway - wild type cell line counter screen (AID 1259384)
# How it was run: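 Wild-type HEK293 cells were plated 18 h at 37 C/5% CO2, pin-dosed with compound plus Ro20-1724 medium, held 30 min at room temperature, then given cAMP-d2 and anti-cAMP-cryptate; fluorescence was read after 1 h. Fifteen concentrations, triplicate.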
# [9] = target: Thyrotropin receptor (Homo sapiens) (UniProt P16473); experiment: qHTS assay to identify small molecule antagonists of the thyroid stimulating hormone receptor (TSHR) signaling pathway (AID 1259385); also: nearly all actives have a fitted effect of over 20% in size; also: potency is read from the fitted curve at half-maximal effect
# Thyrotropin receptor (Homo sapiens), sequence (P16473 whole entry, looked up): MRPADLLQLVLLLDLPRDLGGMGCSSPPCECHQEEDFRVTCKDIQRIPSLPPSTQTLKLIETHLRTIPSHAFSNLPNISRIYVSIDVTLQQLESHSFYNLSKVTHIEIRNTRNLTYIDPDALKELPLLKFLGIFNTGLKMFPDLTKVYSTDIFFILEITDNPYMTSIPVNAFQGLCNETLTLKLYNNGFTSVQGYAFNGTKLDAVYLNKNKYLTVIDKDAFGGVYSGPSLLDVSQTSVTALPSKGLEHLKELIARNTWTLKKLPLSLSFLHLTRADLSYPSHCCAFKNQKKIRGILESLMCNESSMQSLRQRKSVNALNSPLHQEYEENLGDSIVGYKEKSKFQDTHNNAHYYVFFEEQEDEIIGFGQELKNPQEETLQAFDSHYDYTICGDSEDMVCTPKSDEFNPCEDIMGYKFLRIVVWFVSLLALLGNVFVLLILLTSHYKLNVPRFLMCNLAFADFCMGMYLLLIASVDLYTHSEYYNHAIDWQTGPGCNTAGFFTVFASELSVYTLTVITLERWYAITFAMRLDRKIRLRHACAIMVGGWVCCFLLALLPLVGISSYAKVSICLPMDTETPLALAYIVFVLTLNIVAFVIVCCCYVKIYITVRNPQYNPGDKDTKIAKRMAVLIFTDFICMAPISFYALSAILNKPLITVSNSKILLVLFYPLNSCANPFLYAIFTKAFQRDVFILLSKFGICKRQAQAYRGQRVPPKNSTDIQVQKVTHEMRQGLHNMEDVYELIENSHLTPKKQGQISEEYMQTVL
# How it was run: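 TSHR-HEK293 cells were plated and held 18 h at 37C/5% CO2, then given compound plus Ro20-1724 and stimulated with TSH at 1.5 ng/mL final. After 30 min at room temperature, cAMP was detected with cAMP-d2/anti-cAMP-cryptate (1 h) by fluorescence.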
# [10] = target: Androgen receptor (Homo sapiens) (UniProt P10275); experiment: qHTS assay to identify small molecule agonists of the androgen receptor (AR) signaling pathway in the presence of an antagonist (AID 1259381); also: nearly all actives have a fitted effect of over 15% in size; also: potency is read from the fitted curve at half-maximal effect
# Androgen receptor (Homo sapiens), sequence (P10275 whole entry, looked up): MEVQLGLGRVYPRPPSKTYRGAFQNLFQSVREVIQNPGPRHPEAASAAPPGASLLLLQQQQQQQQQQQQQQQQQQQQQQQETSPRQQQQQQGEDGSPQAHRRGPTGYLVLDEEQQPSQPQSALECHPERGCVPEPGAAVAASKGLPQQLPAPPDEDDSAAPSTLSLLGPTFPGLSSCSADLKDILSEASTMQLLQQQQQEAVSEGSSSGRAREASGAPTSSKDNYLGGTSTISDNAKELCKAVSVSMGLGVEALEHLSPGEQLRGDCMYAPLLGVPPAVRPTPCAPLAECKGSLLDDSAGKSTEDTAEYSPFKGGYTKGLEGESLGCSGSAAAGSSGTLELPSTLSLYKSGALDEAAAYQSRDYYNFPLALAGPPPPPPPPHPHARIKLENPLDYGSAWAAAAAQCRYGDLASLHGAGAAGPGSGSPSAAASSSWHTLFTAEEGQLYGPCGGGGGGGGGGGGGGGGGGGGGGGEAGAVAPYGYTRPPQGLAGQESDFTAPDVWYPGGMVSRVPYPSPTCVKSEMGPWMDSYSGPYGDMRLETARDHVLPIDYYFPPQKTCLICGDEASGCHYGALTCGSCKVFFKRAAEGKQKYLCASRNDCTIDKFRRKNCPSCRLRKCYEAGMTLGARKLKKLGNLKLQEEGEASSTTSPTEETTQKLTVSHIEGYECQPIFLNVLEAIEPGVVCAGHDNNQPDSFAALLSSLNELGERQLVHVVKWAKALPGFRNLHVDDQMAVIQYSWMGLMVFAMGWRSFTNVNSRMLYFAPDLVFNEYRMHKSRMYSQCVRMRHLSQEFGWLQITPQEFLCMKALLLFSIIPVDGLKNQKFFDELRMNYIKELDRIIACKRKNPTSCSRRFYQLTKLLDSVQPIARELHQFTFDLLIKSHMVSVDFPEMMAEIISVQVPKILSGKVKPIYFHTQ
# How it was run: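 Using human MDA-kb2 cells with an MMTV promoter–luciferase construct (AR and GR response elements), agonist activity is scored under 3.0uM nilutamide (final) co-treatment; 16hr incubation, 37C, luminescence readout via ONE-Glo.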
structure (smiles),measurement,setting,value
Cc1cc(O)c(C(C)C)cc1Cl,Potency,[1],15.4 µM (active) and inactive
same,Potency,[2],inactive
same,Potency,[3],inactive
same,Potency,[4],inactive
same,Potency,[5],inactive
same,Potency,[6],inactive
same,Potency,[7],inactive
same,outcome,[8],inactive
same,Potency,[9],inactive
C1COCO1,Potency,[1],inactive
same,Potency,[2],inactive
same,Potency,[3],inactive
same,Potency,[4],inactive
same,Potency,[5],inactive
same,Potency,[6],inactive
same,Potency,[7],inactive
same,outcome,[8],inactive
same,Potency,[9],inactive
C=CC(C)=CCC=C(C)C,Potency,[1],inactive
same,Potency,[2],inactive
same,Potency,[3],inactive
same,Potency,[4],inactive
same,Potency,[5],inactive
same,Potency,[6],inactive
O=C1NCCN1,Potency,[1],inactive
same,Potency,[2],inactive
same,Potency,[3],inactive
same,Potency,[4],inactive
same,Potency,[5],inactive
same,Potency,[6],inactive
same,Potency,[7],inactive
same,outcome,[8],inactive
same,Potency,[9],inactive
CC(=N\O)/C(C)=N/O,Potency,[1],inactive
same,Potency,[2],inactive
same,Potency,[3],inactive
same,Potency,[4],inactive
same,Potency,[5],inactive
same,Potency,[6],inactive
same,outcome,[8],inactive
same,Potency,[9],inactive
CCCCCCCCCOC(C)=O,Potency,[1],inactive
same,Potency,[2],inactive
same,Potency,[3],inactive
same,Potency,[4],inactive
same,Potency,[5],inactive
same,Potency,[6],inactive
same,outcome,[8],inactive
same,Potency,[9],inactive
CC(=O)Nc1ccc(N)cc1,Potency,[1],inactive
same,Potency,[2],inactive
same,Potency,[3],inactive
same,Potency,[4],inactive
same,Potency,[5],inactive
same,Potency,[10],inactive
same,Potency,[6],inactive
same,outcome,[8],inactive
same,Potency,[9],inactive
Cc1ccccc1N1C(=O)c2cc(S(N)(=O)=O)c(Cl)cc2NC1C (stereo not given),Potency,[1],inactive
same,Potency,[2],inactive
same,Potency,[3],inactive
same,Potency,[4],inactive
same,Potency,[5],inactive
same,Potency,[6],inactive
same,outcome,[8],inactive
same,Potency,[9],inactive
CCC(C)=O,Potency,[1],inactive
same,Potency,[2],inactive
same,Potency,[3],inactive
same,Potency,[4],inactive
same,Potency,[5],inactive
same,Potency,[6],inactive
CN1CCN(c2c(F)cc3c(=O)c(C(=O)O)cn4c3c2OCN4C)CC1,"activity change, negative = inhibition",[1],2.85% [at 19 µM] (inactive)
same,activation,[2],-0.625% [at 19 µM] (inactive)
same,"activity, negative = inhibition",[3],2.63% [at 19 µM] (inactive)
same,"activity change, negative = cytotoxicity",[4],0.471% [at 19 µM] (inactive)
same,"activity change, negative = cytotoxicity",[5],3.44% [at 19 µM] (inactive)
same,"activity change, negative = cytotoxicity",[6],-1.98% [at 19 µM] (inactive)
same,cAMP activity change,[8],0.366% [at 18.9 µM] (inactive)
same,"activity change, negative = inhibition",[9],-3.1% [at 19 µM] (inactive)
C/C=C(\C)C(=O)OCCC(C)CCC=C(C)C (stereo not given),Potency,[1],inactive
same,Potency,[2],inactive
same,Potency,[3],inactive
same,Potency,[4],inactive
same,Potency,[5],inactive
same,Potency,[6],inactive
CCCC(=O)O[C@]1(C(=O)COC(=O)CC)CC[C@H]2[C@@H]3CCC4=CC(=O)CC[C@]4(C)[C@H]3[C@@H](O)C[C@@]21C,"activity change, negative = inhibition",[1],-24.8% [at 19 µM] (inactive)
same,activation,[2],6.24% [at 19 µM] (inactive)
same,"activity, negative = inhibition",[3],1.87% [at 19 µM] (inactive)
same,"activity change, negative = cytotoxicity",[4],0.279% [at 19 µM] (inactive)
same,"activity change, negative = cytotoxicity",[5],1.26% [at 19 µM] (inactive)
same,Potency,[10],184 nM (active)
same,"activity change, negative = cytotoxicity",[6],2.67% [at 19 µM] (inactive)
same,cAMP activity change,[8],6.72% [at 18.9 µM] (inactive)
same,"activity change, negative = inhibition",[9],-1.62% [at 19 µM] (inactive)
CC(=O)Nc1ccccc1C,Potency,[1],inactive
same,Potency,[2],inactive
same,Potency,[3],inactive
same,Potency,[4],inactive
same,Potency,[5],inactive
same,Potency,[6],inactive
same,Potency,[7],inactive
same,outcome,[8],inactive
same,Potency,[9],inactive
O=C(O)C(Cc1cc(I)c(O)c(I)c1)c1ccccc1 (stereo not given),Potency,[1],inactive
same,Potency,[2],inactive
same,Potency,[3],inactive
same,Potency,[4],inactive
same,Potency,[5],inactive
same,Potency,[6],inactive
same,Potency,[7],inactive
same,outcome,[8],inactive
same,Potency,[9],inactive
Oc1cc(O)c(Cl)cc1Cl,Potency,[1],inactive
same,Potency,[2],inactive
same,Potency,[3],inactive
same,Potency,[4],inactive
same,Potency,[5],inactive
same,Potency,[6],inactive
same,Potency,[7],inactive
same,outcome,[8],inactive
same,Potency,[9],inactive
CCCOC(=O)c1ccc(N)cc1,Potency,[1],inactive
same,Potency,[2],inactive
same,Potency,[3],inactive
same,Potency,[4],inactive
same,Potency,[5],inactive
same,Potency,[10],inactive
same,Potency,[6],inactive
same,outcome,[8],inactive
same,Potency,[9],inactive
CC(C)CCCCCOC(=O)CCCCC(=O)OCCCCCC(C)C,Potency,[1],inactive
same,Potency,[2],inactive
same,Potency,[3],inactive
same,Potency,[4],inactive
same,Potency,[5],inactive
same,Potency,[6],inactive
same,outcome,[8],inactive
same,Potency,[9],inactive
CCCCCC=CCC=CCCCCCCCC(=O)OCC,Potency,[1],inactive
same,Potency,[2],inactive
same,Potency,[3],inactive
same,Potency,[4],inactive
same,Potency,[5],29.8 µM (active)
same,Potency,[6],inactive
same,Potency,[7],inactive
same,outcome,[8],inactive
same,Potency,[9],inactive
CC[C@@H]([C@H](C)O)n1ncn(-c2ccc(N3CCN(c4ccc(OC[C@@H]5CO[C@@](Cn6cncn6)(c6ccc(F)cc6F)C5)cc4)CC3)cc2)c1=O,Potency,[1],188 nM (active)
same,Potency,[2],inactive
same,Potency,[3],5.96 µM (active)
same,Potency,[4],11.9 µM (active)
same,Potency,[5],4.22 µM (active)
same,Potency,[6],9.44 µM (active)
same,outcome,[8],inactive
same,Potency,[9],29.8 µM (active)
COc1ccc(CCC(=O)c2c(O)cc(O[C@@H]3O[C@H](CO)[C@@H](O)[C@H](O)[C@H]3O[C@@H]3O[C@@H](C)[C@H](O)[C@@H](O)[C@H]3O)cc2O)cc1O,Potency,[1],inactive
same,Potency,[2],inactive
same,Potency,[3],inactive
same,Potency,[4],inactive
same,Potency,[5],inactive
same,Potency,[10],inactive
same,Potency,[6],inactive
same,Potency,[7],inactive
same,outcome,[8],inactive
same,Potency,[9],inactive
OC/C(Br)=C(\Br)CO,Potency,[1],inactive
same,Potency,[2],inactive
same,Potency,[3],inactive
same,Potency,[4],inactive
same,Potency,[5],inactive
same,Potency,[6],inactive
same,outcome,[8],inactive
CC(CCO)CCc1ccccc1 (stereo not given),Potency,[1],inactive
same,Potency,[2],inactive
same,Potency,[3],inactive
same,Potency,[4],inactive
same,Potency,[5],inactive
same,Potency,[6],inactive
same,outcome,[8],inactive
same,Potency,[9],inactive
CCOCCn1c(C2CCN(CCc3ccc(C(C)(C)C(=O)O)cc3)CC2)nc2ccccc21,Potency,[1],inactive
same,Potency,[2],inactive
same,Potency,[3],inactive
same,Potency,[4],inactive
same,Potency,[10],inactive
same,Potency,[6],inactive
same,Potency,[7],inactive
same,outcome,[8],inactive
same,Potency,[9],inactive
